TR SRC2 fluor cs – Texas Red fluorescence interference in TRb-SRC2 counter-screen. TRb/SRC2 Texas Red total fluorescence interference. AID 1479. Potency, µM (highest dose often 106 µM), inactives show top-dose fluorescence change, negative = quenching. hit rate 0.29% among 280,000; active = well fitted curve in either direction with a large enough effect; inconclusive = small, poorly fitted or top-dose-only effect; note: potency is the fitted concentration of half-maximal effect
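Human TRb ligand-binding domain at 0.6 uM with 20 nM Texas Red SRC2 peptide in Tris buffer containing 1 uM T3 and 5% DMSO, incubated with compound 5 h at ambient temperature. Total fluorescence (555/632 nm) calculated as parallel + 2 × perpendicular.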
Tau fluor counter – counter-screen for tau fibril formation inhibitors; Potency, µM (titrated, usually from 57.7 µM), without a hit: at the top dose activity change, negative = decrease; AID 1463; tau K18 P301L Alexa594 fluorescence, heparin fibrillization; hit rate 0.93% among 280,000; note: potency is the fitted concentration of half-maximal effect; nearly all actives have a fitted effect of over 55% in size
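Human tau K18 P301L (15 uM unlabeled, 0.24 uM Alexa 594-labeled) in 100 mM sodium acetate pH 7 with 20 uM heparin, 6 hr at 37 C. ThT 30 uM added, 1 hr ambient; Alexa 594 FP and total fluorescence read at 555/632 nm.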
PNC inhibitor – blocks assembly of the perinucleolar compartment. PC3M PTB-GFP, PNC prevalence imaging, 16 h; active compounds read low. hit rate 3.1% among 140,000. activity change (PNC), negative = inhibition, % at 10 µM;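 active = readout at or below -70, meaning at least 70% loss of cells showing the perinucleolar compartment, a nuclear body marking cancer cells; inconclusive = readout between -30 and a set limit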;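 note: plate controls were DMSO wells for no effect and camptothecin positive control wells for full effect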
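Compounds are pinned in duplicate onto adhered PC3M cells stably expressing GFP-tagged PTB and incubated 16 h at 37 C. Cells are then fixed, nuclei stained with Hoechst, and PNC-positive cells counted.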
Tau fibril ThT – blocks human tau fibril formation measured by thioflavin T | P10636 | recombinant tau K18 P301L (four-repeat tau fragment), heparin-induced fibrillization, ThT fluorescence | Potency, µM (doses to about 57.4 µM), inactives show at the top dose activity, negative = inhibition, hits mostly inhibitors | hit rate 2.1% among 270,000 | AID 1460; note: potency is the fitted concentration of half-maximal effect; nearly all actives have a fitted effect of over 55% in size
Target sequence (P10636 561-689 P618L limits assumed): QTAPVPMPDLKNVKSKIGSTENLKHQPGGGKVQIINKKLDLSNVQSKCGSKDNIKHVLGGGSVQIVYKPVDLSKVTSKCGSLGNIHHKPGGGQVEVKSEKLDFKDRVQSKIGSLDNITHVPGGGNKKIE
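K18 P301L tau (15 uM + 0.24 uM Alexa 594-tagged), heparin 20 uM, NaOAc pH 7, 6 h 37 C; ThT 30 uM, 1 h RT, ex 450/em 510 nm.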
TRb SRC2 PPI – disrupts binding of human TR beta to SRC2; P10828; TRbeta-SRC2 peptide binding, fluorescence polarization; receptor liganded with 1 µM T3; Potency, µM (top dose mostly 106 µM), inactives show top-dose activity change, negative = inhibition, hits mostly inhibitors; hit rate 0.065% among 280,000;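 note: potency is the fitted concentration of half-maximal effect; plate controls were bound peptide for no effect and peptide without receptor for full effect; nearly all actives have a fitted effect of over 50% in size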
Target sequence (P10828 whole entry, looked up): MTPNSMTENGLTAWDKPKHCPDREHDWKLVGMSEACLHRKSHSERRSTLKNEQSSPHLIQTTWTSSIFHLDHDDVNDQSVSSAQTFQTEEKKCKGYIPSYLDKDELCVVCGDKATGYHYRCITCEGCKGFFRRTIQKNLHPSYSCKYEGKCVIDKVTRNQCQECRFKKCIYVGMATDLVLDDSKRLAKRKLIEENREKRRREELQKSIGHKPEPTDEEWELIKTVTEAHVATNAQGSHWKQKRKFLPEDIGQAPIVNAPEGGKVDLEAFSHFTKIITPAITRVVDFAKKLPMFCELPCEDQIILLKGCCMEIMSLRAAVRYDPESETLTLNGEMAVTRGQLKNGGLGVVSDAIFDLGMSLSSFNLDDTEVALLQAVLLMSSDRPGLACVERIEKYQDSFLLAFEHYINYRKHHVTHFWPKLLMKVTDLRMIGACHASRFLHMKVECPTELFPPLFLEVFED
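Decrease in fluorescence polarization of 20 nM Texas Red SRC2 coactivator peptide flagged inhibition of its binding to 0.6 uM TRb LBD; 1 uM T3 included, incubation 5 hr, ex 555/em 632 nm.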
Tau fibril FP – blocks human tau fibril formation measured by polarization. P10636. K18 P301L tau heparin fibrillization, Alexa594 FP, 6 h. Potency, µM (titrated, usually from 57.7 µM), inactives show at the highest dose activity, negative = inhibition, most hits filed as inhibitors. hit rate 0.39% among 280,000; note: potency is the fitted concentration of half-maximal effect; nearly all actives have a fitted effect of over 55% in size
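Quantitative HTS format: compounds meet 15 uM recombinant K18 P301L tau and Alexa 594-tau tracer in 100 mM sodium acetate pH 7; 20 uM heparin triggers fibrillization at 37 C over 6 hr; FP gives the signal.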
Starred values were filed as active, the others as inactive; [ ] = another dose, or the depositor's remark. Shown are actives, neighbours in structure and some others; about 4.6% of the full set was active somewhere. Unless noted, calls come from the whole dose curve; as a rule, active = well fitted curve in the direction sought with a large enough effect; inconclusive = small, poorly fitted or top-dose-only effect, or another doubt; inactive = no such curve, though single readings can be large; an effect the other way counts as inactive or inconclusive. Unless noted, % is set by controls: 0 for no effect and ±100 for the full control effect.

COc1cc(C(=O)N2CCN(c3ccc(C)cc3C)CC2)cc(OC)c1OC was read as TR SRC2 fluor cs -1%, Tau fluor counter -2%, PNC inhibitor -119*, Tau fibril ThT -14%, TRb SRC2 PPI 1% and Tau fibril FP 9%.
`CCCC(=O)Nc1ccc(C(=O)N/N=C/c2ccc([N+](=O)[O-])o2)cc1` gave TR SRC2 fluor cs inconclusive, Tau fluor counter -21%, PNC inhibitor inconclusive, Tau fibril ThT 8.9µM*, TRb SRC2 PPI 1% and Tau fibril FP -5%.
CC(C)Cn1c(-c2ccco2)n[nH]c1=S was read as TR SRC2 fluor cs -1%, Tau fluor counter -6%, PNC inhibitor -8, Tau fibril ThT -10%, TRb SRC2 PPI -20% and Tau fibril FP -1%.
For O=C(Oc1ccc(Cl)cc1)c1ccc(N2CCOCC2)c([N+](=O)[O-])c1 the results were TR SRC2 fluor cs -2%, Tau fluor counter inconclusive, PNC inhibitor inconclusive, Tau fibril ThT inconclusive, TRb SRC2 PPI 2% and Tau fibril FP 2%.
`CCc1ccccc1NC(=O)Cn1c(-c2nonc2N)nc2ccccc21` gave TR SRC2 fluor cs 0%, Tau fluor counter 3%, Tau fibril ThT -1%, TRb SRC2 PPI 2% and Tau fibril FP -9%.
`CCc1cc2c3c(c1)C1(C(=O)N3C(C)(C)C=C2C)C(C#N)=C(N)Oc2[nH]c(=O)[nH]c(=O)c21` (stereo not drawn) gave TR SRC2 fluor cs -3%, Tau fluor counter inconclusive, Tau fibril ThT 14µM*, TRb SRC2 PPI 2% and Tau fibril FP inconclusive.
`C=CCn1c(=O)/c(=C/c2ccc(C)o2)s/c1=C(/C#N)C(=O)c1ccccc1` gave TR SRC2 fluor cs inconclusive, Tau fluor counter inconclusive, PNC inhibitor 3, Tau fibril ThT inconclusive, TRb SRC2 PPI inconclusive and Tau fibril FP -5%.
`CC(=O)Nc1ccc(N=Nc2cc(C)ccc2O)cc1` gave TR SRC2 fluor cs inconclusive and TRb SRC2 PPI 28%[201 µM].
For COc1ccc(/C=C2\CCC/C(=C\C=N\N(C)C)C2=O)cc1 the results were TR SRC2 fluor cs -6%, Tau fluor counter -29%, Tau fibril ThT 2.5µM*, TRb SRC2 PPI 1% and Tau fibril FP 0%.
Cc1ccc(CCNC(=O)c2c[nH]c3ccc(S(=O)(=O)Nc4cccc(C(F)(F)F)c4)cc3c2=O)cc1 was read as TR SRC2 fluor cs -1%, Tau fluor counter inconclusive, Tau fibril ThT inconclusive, TRb SRC2 PPI 0% and Tau fibril FP 7.9µM*.
Screening O=C(CNc1ccc2ccccc2c1)N/N=C/c1ccc([N+](=O)[O-])o1 returned TR SRC2 fluor cs -2%[53 µM], Tau fluor counter 14µM*[quencher], PNC inhibitor 1, Tau fibril ThT inconclusive, TRb SRC2 PPI -5%[53 µM] and Tau fibril FP 2%.
CCOc1cc(Br)c(Br)c(C=Nc2ccc(NC(C)=O)cc2)c1O was read as TR SRC2 fluor cs 1%, Tau fluor counter -12%, PNC inhibitor -27, Tau fibril ThT 6.3µM*, TRb SRC2 PPI -4% and Tau fibril FP -3%.
Screening C/C(=N\Nc1ccccc1)c1cc2ccccc2oc1=O returned TR SRC2 fluor cs -2%, Tau fluor counter inconclusive, Tau fibril ThT 11µM*, TRb SRC2 PPI 1% and Tau fibril FP inconclusive.
For CC/C(C)=N/NC(=O)c1[nH]c2ccc(C)cc2c1-c1ccccc1 the results were TR SRC2 fluor cs 1%, Tau fluor counter -10%, Tau fibril ThT 1%, TRb SRC2 PPI -9% and Tau fibril FP 11%.
Screening COc1cccc(NC(=O)CN(C)CC(=O)Nc2ccc(Br)cc2)c1 returned TR SRC2 fluor cs -4%, Tau fluor counter -29%, Tau fibril ThT -10%, TRb SRC2 PPI 4% and Tau fibril FP -1%.
For Cc1ccccc1N1C(=O)CC(c2c[nH]c3ccccc23)C1=O (stereo not drawn) the results were TR SRC2 fluor cs -5%, Tau fluor counter -15%, Tau fibril ThT -9%, TRb SRC2 PPI -6% and Tau fibril FP -2%.
O=C(Nc1nnc(C2CC2)s1)c1cc(-c2ccccc2)nn1-c1ccccc1 was read as TR SRC2 fluor cs -4%, Tau fluor counter -11%, PNC inhibitor -81*, Tau fibril ThT -14%, TRb SRC2 PPI 0% and Tau fibril FP 3%.
For Cc1cc(N2CCN(C(=O)c3ccco3)CC2)n2ncnc2n1 the results were TR SRC2 fluor cs -5%, Tau fluor counter 3%, PNC inhibitor 8, Tau fibril ThT -4%, TRb SRC2 PPI 0% and Tau fibril FP 4%.
Screening N=C1CCCN1c1ccccc1O returned TR SRC2 fluor cs 2%, Tau fluor counter -4%, Tau fibril ThT -1%, TRb SRC2 PPI 0% and Tau fibril FP 1%.
For C=CCn1c(C)cc(C(=O)COC(=O)c2ccc(N)c([N+](=O)[O-])c2)c1C the results were TR SRC2 fluor cs 3%, Tau fluor counter 25µM*[quencher], PNC inhibitor -4, Tau fibril ThT inconclusive, TRb SRC2 PPI -4% and Tau fibril FP -9%.
Screening COc1ccc(CN2C(=O)NC3(CCOc4ccccc43)C2=O)cc1F (stereo not drawn) returned TR SRC2 fluor cs 0%, Tau fluor counter -11%, PNC inhibitor -80*, Tau fibril ThT -7%, TRb SRC2 PPI 8% and Tau fibril FP 9%.
For O=C(O)c1ccccc1C(=O)Nc1ccc(-c2csc(-c3ccccc3)n2)cc1 the results were TR SRC2 fluor cs 5%, Tau fluor counter inconclusive, PNC inhibitor -98*, Tau fibril ThT inconclusive, TRb SRC2 PPI 5% and Tau fibril FP 14%.
`COc1ccc(C(=O)Nc2ccc(OC)c(OC)c2)cc1` gave TR SRC2 fluor cs -5%, Tau fluor counter -6%, PNC inhibitor 20, Tau fibril ThT -21%, TRb SRC2 PPI 0% and Tau fibril FP -1%.
`CN1CCN(C(CNS(=O)(=O)c2ccc(Cl)cc2)c2cccnc2)CC1` (stereo not drawn) gave TR SRC2 fluor cs -5%, Tau fluor counter 4%, PNC inhibitor -100*, Tau fibril ThT 0%, TRb SRC2 PPI -14% and Tau fibril FP 10%.
Screening CCCn1cc(CN2CCC(Cc3cccc(F)c3)(C(=O)OCC)CC2)c(C)n1 returned TR SRC2 fluor cs -1%, Tau fluor counter -9%, Tau fibril ThT -11%, TRb SRC2 PPI 3% and Tau fibril FP -11%.

Screening results: PubChem, National Center for Advancing Translational Sciences (NCATS)
